Compound activity (PubChem BioAssay)
NPC1 prom act = NPC1 promoter activation; Huh7 NPC1 promoter luciferase reporter, 24 h; Potency, µM (titrated, usually from 9.22 µM), inactives show top-dose activation, hits mostly activators; 2.4% of 320,000 active; AID 485313; note: % of control where 0% means no effect; nearly all actives have a fitted effect of over 60% in size
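Cells: Huh7 expressing luciferase under the NPC1 promoter, 1500/well. Seeded 2 h, compound added, incubated 24 h at 37 °C. Luciferase reagent, 10 min ambient, then luminescence.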
ELG1 genotoxic = inducers of genotoxicity in HEK293T ELG1-luciferase cells; AID 504466; HEK293T ELG1-luciferase reporter, luminescence, 16 h; 1.3% of 330,000 active; Potency, µM (highest dose often 46 µM), for the others: at the highest dose activity change, positive = activation, usual class: activators; note: % of control where 0% means no effect; nearly all actives have a fitted effect of over 60% in size
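HEK293T cells expressing luciferase-tagged ELG1 were treated with compound or DMSO for 16 hr at 37°C. Luciferase activity was then read after 30 min with ONE-Glo at room temperature; rising signal flags genetic stress.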
FLuc counter = firefly luciferase modulation, counter-screen for miR-21 project; P08659; purified FLuc, Km substrates, luminescence inhibition; Potency, µM (doses to about 57.5 µM), for inactives: top-dose activity change, negative = inhibition, most hits filed as inhibitors; 6.9% of 360,000 active;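 note: plate controls were vehicle for no effect and reference inhibitor for full effect; nearly all actives have a fitted effect of over 55% in size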
Target sequence (P08659 whole entry, looked up): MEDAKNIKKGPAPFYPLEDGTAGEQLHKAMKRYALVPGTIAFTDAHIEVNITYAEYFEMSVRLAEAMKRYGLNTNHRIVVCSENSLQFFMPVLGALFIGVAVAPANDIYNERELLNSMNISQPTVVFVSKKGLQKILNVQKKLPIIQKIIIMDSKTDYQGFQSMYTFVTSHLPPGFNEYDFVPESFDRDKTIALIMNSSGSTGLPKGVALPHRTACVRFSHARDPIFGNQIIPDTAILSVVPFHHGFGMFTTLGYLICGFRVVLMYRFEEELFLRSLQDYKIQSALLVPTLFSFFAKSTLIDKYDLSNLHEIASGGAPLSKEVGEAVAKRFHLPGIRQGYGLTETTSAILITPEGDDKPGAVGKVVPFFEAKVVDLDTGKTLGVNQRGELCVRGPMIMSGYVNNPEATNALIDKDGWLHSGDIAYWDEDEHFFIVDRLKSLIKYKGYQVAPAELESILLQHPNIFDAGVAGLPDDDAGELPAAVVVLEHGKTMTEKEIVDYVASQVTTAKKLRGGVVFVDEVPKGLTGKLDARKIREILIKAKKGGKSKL
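Purified P. pyralis luciferase, 10 nM final, with Km-level 10 uM D-luciferin and 10 uM ATP in 50 mM Tris acetate pH 7.5, 10 mM Mg acetate, 0.01% Tween-20, 0.05% BSA; 6-point qHTS titration about 60 µM downward; luminescence read.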
Rab9 prom act = Rab9 promoter activation. Huh7 Rab9 promoter-luciferase reporter, luminescence, 24 h. Potency, µM (highest dose often 9.22 µM), for inactives: at the top dose activation, negative = inhibition, most hits filed as activators. 2.8% of 320,000 active. AID 485297; note: % of control where 0% means no effect; nearly all actives have a fitted effect of over 60% in size
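Steps: seed 1500 Huh7 Rab9-luc cells per well, rest 2 h at 37 °C; add compound in DMSO; incubate 24 h; add luciferase reagent, 10 min ambient; read luminescence.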
SMN2 splice up = increases expression of the SMN2 splice variant | Potency, µM (series often up to 46.1 µM), inactives show at the top dose activity change, positive = activation, hits mostly activators | AID 1458 | HEK293 SMN2-luciferase splicing reporter, luminescence, 30-36 h | 2.8% of 210,000 active; note: % of control where 0% means no effect; nearly all actives have a fitted effect of over 55% in size
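qHTS luciferase splicing reporter: luminescence rises when SMN2 exon 7 is included in transfected HEK293 cells. Compound exposure lasted 30-36 h at 37C, with 4.5 mM final sodium butyrate as control, followed by a ONE-Glo read.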
ELG1 DNA repair = blocks ELG1-dependent DNA repair in HEK293T cells; HEK293T ELG1-luciferase reporter, luminescence, 16 h; DNA damage induced by 5-fluorouridine; Potency, µM (highest dose often 46.1 µM), for inactives: at the highest dose activity change, negative = inhibition, actives largely listed as inhibitors; 2.3% of 330,000 active; AID 504467; note: % is set by controls: 0 for no effect and ±100 for the full control effect; nearly all actives have a fitted effect of over 55% in size
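Overnight (16 hr) co-exposure of 2,000 cells/well to 5-fluorouridine and compound at 37 °C preceded detection. Luciferase was quantified via ONE-Glo luminescence; loss of signal denotes inhibition.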
* = called active by the depositor; ? = inconclusive; nt = not tested or not shown; [ ] = remark or other dose. Compounds with a hit are over-represented: about 9.3% of the library has one in this group of screens. Calls come from the whole dose curve; as a rule, active = well fitted curve in the direction sought with a large enough effect; inconclusive = small, poorly fitted or top-dose-only effect, or another doubt; inactive = no such curve, though single readings can be large; an effect the other way counts as inactive or inconclusive. Potency is the fitted concentration of half-maximal effect.

SMILES | NPC1 prom act | ELG1 genotoxic | FLuc counter | Rab9 prom act | SMN2 splice up | ELG1 DNA repair
Nc1ccc2oc(-c3cccs3)nc2c1 | 3.2µM* | 9.2µM* | 12µM* | 3.5µM* | nt | ?
CN1CCN(C(=S)c2ccc(-c3cc(Cl)ccc3Cl)o2)CC1 | 3% | -1% | 17µM* | 2% | nt | 16%
O=C1C(=C(O)c2ccccc2)C(=O)c2ccccc21 | 6% | 0% | ? | -4% | -6% | ?
Cc1ccc(-c2nnc(OCC3CCCO3)c3ccccc23)cc1 (configuration not stated) | -3% | -1% | ? | -9% | nt | 3%
Cc1ccc(CC(=O)N2CCN(c3ccc([N+](=O)[O-])cc3)CC2)cc1 | 0% | 5% | -2% | 2% | nt | -22%
COC(=O)c1ccccc1NC(=O)Nc1cc(C)ccn1 | 1% | 2% | 2% | -2% | -9% | -13%
c1ccc(-c2cn3c4c(sc3n2)CCCC4)cc1 | 0.45µM* | 0.082µM* | 0.15µM* | 0.5µM* | ? | ?
Cc1ccc(C)c(N2CCN(CCCc3ccccc3)CC2)c1 | -3% | -9% | 0% | -3% | nt | -18%
Cc1ccc(/C=N/NC(=O)c2cccc(NC(=O)c3ccccc3Cl)c2)o1 | -2% | -4% | 17µM* | -2% | nt | 7%
COc1cccc(/C=N/NC(=O)c2cnn(-c3ccccc3)c2N)c1 | ? | -2% | 12µM* | ? | nt | ?
O=[N+]([O-])c1ccc(N2CCOCC2)cc1O | -2% | 0% | -2% | 1% | nt | -11%
Cc1ccccc1Nc1c(-c2ccc(N3CCOCC3)cc2)nc2ccc(Br)cn12 | nt | nt | 3.4µM* | nt | -8% | nt
O=C(Nc1ccccc1[N+](=O)[O-])C1COc2ccccc2O1 (configuration not stated) | 2.8µM* | ? | 9.5µM* | 3.5µM* | nt | ?
COc1ccccc1N(C)S(=O)(=O)c1ccc(C(=O)N(C)Cc2ccc(Cl)s2)cc1 | 0% | -5% | 3% | -6% | nt | ?
COc1ccc(Cl)cc1NC(=O)C/C(C)=N/NC(=O)c1ccc(O)cc1 | -4% | -3% | -1% | -2% | nt | 0%
N/C(Cc1ccc(Cl)cc1Cl)=N\OC(=O)Cc1cccs1 | 10% | 12% | 5.4µM* | -3% | 15% | ?
CCOC(=O)/C(C#N)=C/c1ccc(N2CCN(C)CC2)cc1 | -2% | -2% | 27µM* | 1% | 5% | ?
CC(=O)Nc1cccc(C(=O)OCC(=O)NCc2ccc(F)cc2)c1 | -1% | 7% | -9% | -4% | -12% | 17%
CCOC(=O)c1cc(OC(=O)c2ccc(OC)c(OC)c2)n(-c2ccccc2)n1 | nt | nt | -15% | nt | 4% | nt
CCSc1ncc(/C=N/Nc2ccc(F)cc2)n1C | ? | 27% | 11µM* | ? | 11µM* | ?
CCn1c(CNC(=O)COc2ccc(C(C)C)cc2)nnc1SCC(=O)NC1CCCCC1C (configuration not stated) | -4% | -5% | -21% | -5% | -39% | 16µM*
O=C(Nc1nnc(-c2ccc3c(c2)CCCC3)o1)c1ccccc1Cl | 2% | -1% | 24µM* | 7% | 16% | ?
O=c1c(-c2ccc(O)cc2)coc2cc(O)cc(O)c12 | 5.8µM* | 16µM* | 21µM* | 13µM* | 25µM* | ?
COc1ccc(/C=C/C(=O)CC(=O)/C=C/c2cccc(O)c2OC)cc1O | nt | nt | nt | nt | 21% | nt
CCCNC(=S)NC1CC2CCCC(C1)N2Cc1ccc(F)cc1 (configuration not stated) | -6% | -7% | 6% | 0% | nt | -14%
SMILES | NPC1 prom act | ELG1 genotoxic | FLuc counter | Rab9 prom act | SMN2 splice up | ELG1 DNA repair
CCCCNc1ncnc2c1cnn2-c1ccc(Cl)cc1 | ? | 2.3µM* | 2.7µM* | ? | 5µM* | ?
COC(=O)c1c(NC(=O)Cc2cccs2)sc2c1CCC(C)C2 (configuration not stated) | 21% | 9% | 17µM* | ? | -1% | ?
Cc1ccc(C(=O)OCC(=O)c2c[nH]c3ccccc23)cc1 | ? | ? | ? | ? | 9% | ?
Cc1cccc(NC(=O)c2ccc3c(Cl)c4c(nc3c2)CCCC4)n1 | 1.1µM* | 2.9µM* | 0.67µM* | 0.56µM* | 3.2µM* | ?
Cc1cc(C(=O)CSc2nc(N)cc(N)n2)c(C)n1CC1CCCO1 (configuration not stated) | nt | -2% | nt | nt | nt | 0%
COc1ccc(-c2n[nH]c(=S)n2/N=C/C=C\c2ccccc2OC)cc1 | 0% | 4% | -3% | 12% | 13% | ?
COc1ccc([C@@H]2[C@@H]3C(=O)N(C(C)(C)C)C(=O)[C@@H]3[C@]3(C)C(=O)N(c4ccc(C(F)(F)F)cc4)C(=O)N23)cc1 | 1% | 3% | -18% | -3% | nt | 3%
CCOC(=O)C1CCCN(S(=O)(=O)c2cc(-c3cc(C)no3)ccc2C)C1 (configuration not stated) | nt | nt | -10% | nt | nt | nt
Cc1cc(-c2n[nH]c(=S)n2/N=C/C=C/c2ccccc2)n[nH]1 | -6% | 1% | -19% | -2% | -10% | 13%
C=CCOc1cccc(/C=C/c2nc3ccccc3c(=O)[nH]2)c1 | ? | 9.2µM* | 1.5µM* | 3.5µM* | nt | ?
Cc1ccc2nc(C(F)C(F)(F)F)[nH]c2c1 (configuration not stated) | -4% | 7% | 19µM* | 1% | nt | ?
Cc1cc(=O)oc(C)c1C(=O)OCC(=O)c1ccc(Cl)cc1 | 18% | 5% | 12µM* | 27% | -14% | ?
Cc1cc(C)c(NC(=O)Cn2c([N+](=O)[O-])cnc2C)c(C)c1 | -4% | 0% | -1% | -2% | nt | 7%
O=C(N/N=C/c1ccc2c(c1)OCO2)c1cc(-c2ccccc2)nc2ccccc12 | 1% | 0% | 11µM* | -3% | -11%[1.84 µM] | ?
O=C(COc1ccc2ccccc2c1Br)NC(=S)Nc1cccc(CO)c1 | ? | 21µM* | 8.5µM* | ? | ? | ?
COc1cc(NC(=O)c2ccc3c(c2)OCCO3)ccc1NC(=O)c1ccco1 | 22% | 1% | 3.4µM* | 29% | nt | 0%
CCC(=O)Nc1cc(C(=O)OCC(=O)c2ccccc2Cl)ccc1C | ? | ? | 8.5µM* | 3.5µM* | nt | ?
O=C1C2C3C=CC(C3=C(c3ccccc3)c3ccccc3)C2C(=O)N1Cc1ccccc1 (configuration not stated) | 0% | 2% | -2% | 0% | -23% | -8%
CCn1c(=O)cc(SCC(=O)N2CCN(c3ccccc3OC)CC2)c2ccccc21 | -3% | -1% | -1% | -1% | nt | -25%
COc1ccc(OC)c(NC(=O)C(=O)NNC(=O)C23CC4CC(CC(C4)C2)C3)c1 | -2% | -10% | 0% | -3% | nt | 29µM*
CCN(CC)C(=O)c1cc2sc3ccccc3c2s1 | 2.8µM* | ? | 9.5µM* | 3.2µM* | 25% | ?
CCOc1ccc(N(C(=O)c2snc(C(N)=O)c2N)C(C(=O)NCC2CCCO2)c2ccco2)cc1 (configuration not stated) | -5% | 0% | -1% | -6% | nt | -3%
